The nature of experiment [1]: optical density shifts of acrAB sulA E. coli – strain DRC41, OD650, 48 h, E. coli filamentation inducer project, primary screen (AID 1152).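 Further: E. coli MC1000 strain DRC41 lacking acrAB efflux pump and sulA.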 The following applies: higher = more signal, called active from +8 up or from −8 down.
Experiment [2] in a line: probe aLefty1 binding on compound microarray – biochemical, small-molecule microarray, 635/667 nm fluorescence, primary screen (AID 1153).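 Further: score merges spot fluorescence with signal-to-noise ratio from the scanned slide images.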 The following applies: higher = more signal.
Experiment [3] can be described thus: plasmodial surface anion channel blockers, osmotic lysis – cell-based, P. falciparum Indochina, OD700, 1 h, primary screen (AID 1154). The following applies: P. falciparum Indochina infected RBC osmotic lysis, higher = more signal, called active from +8 up or from −8 down.
The nature of experiment [4]: plasmodial surface anion channel blockers, osmotic lysis – cell-based, P. falciparum Indochina, OD700, 2 h, primary screen (AID 1155).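 Further: lysis reports solute entry through the parasite surface anion channel PSAC.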 The following applies: P. falciparum Indochina infected erythrocytes, higher = more signal, called active from +8 up or from −8 down.
A short description of experiment [5]: changes in parasitized red cell lysis, either direction – P. falciparum Indochina, OD700, 3 h, PSAC antagonist project, primary screen (AID 1156). The following applies: P. falciparum-infected erythrocytes, osmotic lysis, higher = more signal, called active from +8 up or from −8 down.
Experiment [6] can be described thus: plasmodial surface anion channel blockers, osmotic lysis – cell-based, P. falciparum Indochina, OD700, 18 h, primary screen (AID 1157). The following applies: P. falciparum Indochina infected erythrocytes, osmotic lysis OD700, 18 h; higher = more signal, called active from +8 up or from −8 down.
The nature of experiment [7]: S6 kinase pathway phospho-S6 level changes – cell-based, A549, cytoblot, luminescence, serum-stimulated, primary screen (AID 1158).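 Further: serum-stimulated A549 lung adenocarcinoma cells; signal is phosphorylated S6 detected by cytoblot immunostaining with HRP secondary.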 The following applies: 5 h, higher = more signal.
For experiment [8], the target named is NADPH oxidase 2 (Homo sapiens) (UniProt P04839). The experiment is described as follows: compounds shifting NOX2 Amplex Red fluorescence – cell-based, HEK293-NOX2, PMA-stimulated, NOX inhibitor project, primary screen (AID 1159). Further: test concentration not given here. The following applies: 45 min, higher = more signal, called active from +8 up or from −8 down.
Chain of NADPH oxidase 2 (Homo sapiens) (P04839 whole entry, looked up): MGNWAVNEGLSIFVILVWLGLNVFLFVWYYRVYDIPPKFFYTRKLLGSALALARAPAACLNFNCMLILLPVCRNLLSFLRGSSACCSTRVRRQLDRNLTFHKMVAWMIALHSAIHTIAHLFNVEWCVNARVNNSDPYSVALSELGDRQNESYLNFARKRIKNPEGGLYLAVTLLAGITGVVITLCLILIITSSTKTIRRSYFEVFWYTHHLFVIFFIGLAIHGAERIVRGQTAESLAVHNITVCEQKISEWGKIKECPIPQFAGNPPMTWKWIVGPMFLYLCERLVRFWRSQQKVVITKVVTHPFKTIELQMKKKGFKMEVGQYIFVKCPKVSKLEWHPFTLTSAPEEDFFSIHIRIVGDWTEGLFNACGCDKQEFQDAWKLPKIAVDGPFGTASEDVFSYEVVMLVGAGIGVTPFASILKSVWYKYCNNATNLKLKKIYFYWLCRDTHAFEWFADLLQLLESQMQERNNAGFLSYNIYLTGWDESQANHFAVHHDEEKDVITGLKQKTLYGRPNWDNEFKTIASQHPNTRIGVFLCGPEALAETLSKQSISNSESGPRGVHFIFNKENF
The target in experiment [9] is NADPH oxidase 4 (Homo sapiens) (UniProt Q9NPH5). Description: compounds shifting NOX4 Amplex Red fluorescence – cell-based, HEK293-NOX4, tetracycline-induced, NOX inhibitor project, primary screen (AID 1160). The following applies: HEK293-NOX4, Amplex Red H2O2 fluorescence, 45 min; higher = more signal, called active from +8 up or from −8 down.
Chain of NADPH oxidase 4 (Homo sapiens) (Q9NPH5 whole entry, looked up): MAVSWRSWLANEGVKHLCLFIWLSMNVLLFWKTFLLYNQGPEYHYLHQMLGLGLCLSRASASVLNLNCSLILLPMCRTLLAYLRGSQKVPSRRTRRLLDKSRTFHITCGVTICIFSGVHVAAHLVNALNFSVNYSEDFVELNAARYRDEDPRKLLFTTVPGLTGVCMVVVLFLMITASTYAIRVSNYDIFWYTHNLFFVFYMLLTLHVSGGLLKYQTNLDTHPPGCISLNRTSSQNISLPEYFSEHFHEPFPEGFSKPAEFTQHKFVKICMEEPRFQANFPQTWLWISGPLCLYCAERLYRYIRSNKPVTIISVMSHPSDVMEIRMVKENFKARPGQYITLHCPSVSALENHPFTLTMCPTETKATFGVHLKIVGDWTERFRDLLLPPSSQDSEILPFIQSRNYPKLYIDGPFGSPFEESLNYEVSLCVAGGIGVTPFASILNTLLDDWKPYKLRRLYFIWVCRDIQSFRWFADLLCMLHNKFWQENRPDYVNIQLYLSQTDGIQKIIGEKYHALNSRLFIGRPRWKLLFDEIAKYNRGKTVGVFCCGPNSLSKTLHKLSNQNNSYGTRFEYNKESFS
In experiment [10] the target is NADPH oxidase 5 (Homo sapiens) (UniProt Q96PH1). The experiment is described as follows: compounds shifting NOX5 Amplex Red fluorescence – cell-based, HEK293-NOX5, NOX inhibitor project, primary screen (AID 1161). The following applies: HEK293-NOX5, ionomycin, 45 min, higher = more signal.
Chain of NADPH oxidase 5 (Homo sapiens) (Q96PH1 whole entry, looked up): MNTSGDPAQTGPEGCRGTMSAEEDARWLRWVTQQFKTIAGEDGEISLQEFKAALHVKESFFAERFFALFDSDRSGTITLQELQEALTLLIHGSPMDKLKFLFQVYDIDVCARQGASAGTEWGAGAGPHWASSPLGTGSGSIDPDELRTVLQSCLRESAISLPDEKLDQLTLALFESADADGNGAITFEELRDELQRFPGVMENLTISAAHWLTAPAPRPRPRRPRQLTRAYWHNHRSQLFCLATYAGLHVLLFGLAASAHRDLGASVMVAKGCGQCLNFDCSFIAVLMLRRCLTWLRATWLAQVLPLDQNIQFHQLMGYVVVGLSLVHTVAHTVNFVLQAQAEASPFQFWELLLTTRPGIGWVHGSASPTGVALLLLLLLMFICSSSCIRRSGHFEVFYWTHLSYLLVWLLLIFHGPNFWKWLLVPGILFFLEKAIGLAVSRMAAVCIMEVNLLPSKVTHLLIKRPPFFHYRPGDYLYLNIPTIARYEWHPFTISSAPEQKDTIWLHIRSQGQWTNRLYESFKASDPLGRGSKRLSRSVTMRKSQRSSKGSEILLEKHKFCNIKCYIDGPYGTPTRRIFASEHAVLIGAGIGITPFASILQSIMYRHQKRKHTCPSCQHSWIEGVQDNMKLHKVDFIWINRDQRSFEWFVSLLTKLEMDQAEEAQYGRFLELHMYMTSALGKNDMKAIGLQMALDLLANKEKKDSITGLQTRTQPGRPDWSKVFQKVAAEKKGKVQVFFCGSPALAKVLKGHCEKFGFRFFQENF
Experiment [11] is described as follows: compound effects on lung adenocarcinoma cell viability – A549, calcein-AM fluorescence, 48 h, basal, profiling panel (AID 1162). Further: test concentration not given here. The following applies: higher = more signal.
Experiment [12] can be described thus: compound effects on differentiated 3T3-L1 adipocyte viability – cell-based, 3T3-L1 adipocytes, calcein-AM fluorescence, 48 h, basal, profiling panel (AID 1163). Further: test concentration not given here. The following applies: 3T3-L1 adipocytes viability, higher = more signal.
Experiment [13] can be described thus: compound effects on hepatocellular carcinoma cell viability – HepG2, calcein-AM fluorescence, 48 h, basal, profiling panel (AID 1164). Further: test concentration not given here. The following applies: higher = more signal.
Experiment [14] can be described thus: compound effects on multiple myeloma cell viability – MM1S, calcein-AM fluorescence, 48 h, basal, profiling panel (AID 1165).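 Further: viability of MM1S multiple myeloma cells under basal unstimulated conditions; test concentration not given here.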 The following applies: higher = more signal.
Experiment [15] is described as follows: calcein-AM signal in unstimulated myeloma cells – cell-based, calcein-AM fluorescence, 48 h, PK04 Diversity Set, profiling panel (AID 1166).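 Further: cells grown under basal conditions without added stimulus; test concentration not given here.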 The following applies: RPMI8226 myeloma viability, higher = more signal.
Experiment [16] can be described thus: JC-1 mitochondrial signal, unstimulated HepG2 cells – cell-based, JC-1 fluorescence, 24 h, 100 nL compound, profiling panel (AID 1167). Further: test concentration not given here. The following applies: HepG2 mitochondrial potential, higher = more signal.
A short description of experiment [17]: JC-1 mitochondrial signal, unstimulated adipocytes – cell-based, JC-1 fluorescence, 3T3-L1 adipocytes, 24 h, 100 nL compound, profiling panel (AID 1168). Further: test concentration not given here. The following applies: JC-1 mitochondrial fluorescence, higher = more signal, called active from +8 up or from −8 down.
A short description of experiment [18]: JC-1 mitochondrial signal, unstimulated myeloma cells – cell-based, JC-1 fluorescence, RPMI8226, 24 h, 100 nL compound, profiling panel (AID 1169). Further: test concentration not given here. The following applies: JC-1 mitochondrial potential fluorescence, higher = more signal.
Experiment [19] is described as follows: JC-1 mitochondrial signal, unstimulated MM1S myeloma – cell-based, JC-1 fluorescence, 24 h, 100 nL compound, profiling panel (AID 1170). Further: test concentration not given here. The following applies: MM1S mitochondrial potential, higher = more signal.
The nature of experiment [20]: resazurin metabolic signal in A549 cells – cell-based, resazurin fluorescence, 24 h, PK04 Diversity Set, profiling panel (AID 1171). Further: test concentration not given here. The following applies: A549 viability, higher = more signal, called active from +8 up or from −8 down. (In general: The colour change of resazurin is a common sign of viable cells or microbes.)

Calls of active or inactive are those of the source.

Consider eight molecules from PubChem BioAssay.

In the case of `C=C[C@H](CO[Si](CC)(CC)CC)N(Cc1ccc(OC(C)=O)c(OC)c1)S(=O)(=O)c1ccc(Br)cc1`, the z-score in experiment [1] is 0.719 (inactive); in experiment [3], -0.0878 (inactive); in [4] it was -0.231 (inactive); in experiment [5], -0.738 (inactive); in experiment [6], -1.39 (inactive); in experiment [7] it was 0.674. For the same molecule, the z-score in [8] was -2 (inactive); in [9], -0.928 (inactive); in [10], -1.27; in [11], -0.217; in experiment [12], 0.327; in experiment [13], -4.67. In addition, the z-score in experiment [14] was -3.23; in experiment [15], -4.32; in experiment [16], -1.25; in [17] it was 1.07 (inactive); in experiment [18] it was -1.1; in experiment [19], -1.84. Moreover, the z-score in experiment [20] is -0.18 (inactive). The composite z-score in [2] turned out to be 0.698.

With `CC(C)NC(=O)[C@@]1(c2ccc([N+](=O)[O-])cc2)CC(=O)N(C2CCCCC2)[C@@H]1c1ccc(CO)cc1I`, the z-score in experiment [1] is 1.36 (inactive); in experiment [3], 15.8 (active); in experiment [4], 2.08 (inactive); in experiment [5], 1.07 (inactive); in [6] it was 0.966 (inactive); in [7], -0.0892. Further, the z-score in experiment [8] was 0.824 (inactive); in experiment [9], -1.57 (inactive); in experiment [10], 1.45; in experiment [11], 1.92; in [12], 1; in experiment [13] it was 0.243. The z-score in [14] was -2.24; in [15] it was -2.58; in experiment [16], 1.29; in [17], 0.484 (inactive); in [18], -0.169; in [19] it was 0.521. Further, in [20], the z-score was 0.465 (inactive). Further, in [2], the composite z-score was found to be 0.533.

As to `COC(=O)[C@@]1(Cc2ccc(OC)cc2)[C@H]2c3cc(C(=O)N(C)C)n(C)c3C[C@H]2CN1C(=O)c1ccccc1`, the z-score in experiment [1] is -2.89 (inactive); in experiment [3], 1.98 (inactive); in [4], 0.451 (inactive); in experiment [5], 1.07 (inactive); in [6], 1.16 (inactive); in experiment [7], 0.775. Also, the z-score in [8] was 1.12 (inactive); in experiment [9] it was 1.77 (inactive); in experiment [10] it was 2.16; in experiment [11], -1.37; in experiment [12], 0.288; in [13], -1.7. Also, the z-score in [14] is -2.27; in experiment [15] it was -2.47; in experiment [16] it was 2.66; in experiment [17], -0.536 (inactive); in [18], -0.701; in [19], -1.17. Besides, the z-score in [20] is -0.482 (inactive). In addition, the composite z-score in experiment [2] was found to be 1.56.

As for `CN1C=C(C(=O)OCCS(C)(=O)=O)C(C(=O)OCCS(C)(=O)=O)=CC(c2ccc(CO)cc2)=CC1C1CC1` (stereo not given), the z-score in [1] was 0.225 (inactive); in experiment [3], 11.3 (active); in experiment [4], 1.46 (inactive); in experiment [5], -0.107 (inactive); in [6], 0.897 (inactive); in [7], 0.116. Further, the z-score is -2.88 (inactive) in experiment [8]; -1.13 (inactive) in [9]; -2.52 in experiment [10]; 1.39 in [11]; -0.0622 in [12]; 1.28 in experiment [13]. Also, the z-score in experiment [14] is -0.807; in [15] it was -0.75; in experiment [16], 2.14; in experiment [17], -0.9 (inactive); in experiment [18], 0.167; in experiment [19] it was -0.919. The z-score in experiment [20] is -0.267 (inactive). In [2], the composite z-score is -0.147.

Consider `CCCCN1CC=CC23O[C@@H]4C=CCCOC(=O)C4[C@H]2C(=O)N(CCCCCCO)[C@@H]3C1=O` (stereo not given in full), for which the z-score is -0.288 (inactive) in [1]; 0.371 (inactive) in experiment [3]; 0.491 (inactive) in [4]; 0.711 (inactive) in experiment [5]; 0.258 (inactive) in experiment [6]; -0.493 in experiment [7]. Besides, the z-score in experiment [8] is 1.24 (inactive); in [9], -0.13 (inactive); in experiment [10], 1.85; in experiment [11], 0.384; in experiment [12], -0.585; in [13], 0.441. In addition, the z-score in experiment [14] was 1.51; in experiment [15] it was -0.363; in experiment [16] it was 0.493; in experiment [17], 0.271 (inactive); in experiment [18], -0.109; in experiment [19], -0.399. The z-score in experiment [20] was -0.176 (inactive). Further, in [2], the composite z-score is -0.147.

In the case of `NCCCCCNC(=O)[C@@H]1C[C@@H]2C(=O)N[C@@H](Cc3ccccc3)C(=O)N2[C@@H]1c1ccc(O)cc1`, the z-score in experiment [1] was -1.16 (inactive); in [3], 1.24 (inactive); in experiment [4], 0.24 (inactive); in [5], -0.648 (inactive); in experiment [6], -0.116 (inactive); in [7], -0.358. For the same molecule, the z-score in experiment [8] is 0.713 (inactive); in [9], 0.539 (inactive); in experiment [10], -0.657; in [11] it was -0.119; in experiment [12], 0.588; in experiment [13], -0.0207. Besides, the z-score was -1.4 in experiment [14]; -0.0144 in experiment [15]; 0.181 in [16]; -0.0278 (inactive) in experiment [17]; 0.00631 in [18]; 0.397 in [19]. Also, the z-score in experiment [20] was -0.0029 (inactive). The molecule also displayed a composite z-score in [2] of 0.176.

On to `O=C1c2ccccc2[C@](Cc2ccccc2I)(C(=O)NCC(F)(F)F)[C@H](c2ccc(CO)cc2)N1Cc1ccccc1Cl`, for which the z-score was 0.193 (inactive) in experiment [1]; 4.4 (inactive) in experiment [3]; 0.208 (inactive) in experiment [4]; 1.84 (inactive) in experiment [5]; 0.499 (inactive) in [6]; 0.312 in experiment [7]. The z-score was 2.69 (inactive) in experiment [8]; 0.566 (inactive) in experiment [9]; 1.05 in experiment [10]; 0.0986 in experiment [11]; 0.46 in [12]; 0.0068 in [13]. Besides, the z-score in [14] was -1.06; in [15], -1.55; in experiment [16] it was 0.798; in experiment [17], 0.149 (inactive); in [18], -0.68; in experiment [19] it was -1.34. The z-score in [20] was 1.57 (inactive). In addition, the composite z-score in experiment [2] was -0.105.

With `COCCOC(=O)N1C(=O)[C@@]2(c3cc(C#CC4(O)CCCCCC4)ccc31)[C@H](c1ccc(OCCO)cc1)N1[C@H](c3ccccc3)[C@H](c3ccccc3)OC(=O)[C@H]1[C@@H]2C(=O)N1CCN(c2ncccn2)CC1`, the z-score was -0.393 (inactive) in experiment [1]; 7.73 (inactive) in [3]; 2.47 (inactive) in [4]; 0.493 (inactive) in experiment [5]; 1.12 (inactive) in experiment [6]; -0.537 in [7]. In addition, the z-score is 1.61 (inactive) in experiment [8]; 0.854 (inactive) in experiment [9]; 1.83 in [10]; -0.147 in [11]; -0.507 in [12]; -0.0949 in experiment [13]. Besides, the z-score was -0.373 in [14]; 0.182 in experiment [15]; -0.643 in [16]; 0.295 (inactive) in [17]; -0.266 in [18]; -1.19 in experiment [19]. The z-score in experiment [20] was -0.473 (inactive). In experiment [2], the composite z-score stood at 0.813.
